Inconclusive results are not listed. Where a call stands in place of a potency, no number is given. Active and inactive are the calls of the source. Calls follow the shape of the dose curve; as a rule, active = well fitted activation curve with a large enough effect in the repeat runs; inconclusive = weak or mixed curves; inactive = no such curve, though single readings can be large or run the other way.
Potency is read from the fitted curve at half-maximal effect.

In this experiment the target is Nuclear receptor subfamily 1 group I member 2 (Homo sapiens) (UniProt O75469). In words: CYP3A4 induction through human pregnane X receptor (PXR) by small molecules, qHTS assay (AID 1346984). Also: nearly all actives have a fitted effect of over 40% in size. Particulars: DPX-2 HepG2 PXR, CYP3A4-luciferin luminescence, 24 h; series mostly up to 46.1 µM. The text has this:
National Center for Advancing Translational Sciences [NCATS]
NIH Chemical Genomics Center [NCGC]
U.S. Environmental Protection Agency [EPA]
National Institutes of Environmental Health Sciences [NIEHS]
National Toxicology Program [NTP]
The Pregnane X receptor (PXR), a ligand activated nuclear receptor plays a critical role in the regulation of genes involved in drug metabolism and transporters. Activation of PXR is responsible for unwanted adverse drug reactions. PXR binds xenobiotics and when compounds interact with PXR enhances the expression of CYP3A genes. Identifying the compounds with the potential for PXR activation and CYP3A4 induction can be of importance in improving the efficacy of drugs with less toxicity and avoiding drug-drug interactions.
DPX-2 (Puracyp, Inc.) cell lines, used for screening against human PXR activation has HepG2 cells co-transfected with a PXR response element and a luciferase construct containing CYP3A4 promoter. Increase in luciferase activity can be used to identify the compounds that cause the induction of CYP3A4.
DPX-2 cells were dispensed at 2,000 cells per well in 5uL of assay medium into white, solid-bottom 1536-well plates using a Multidrop Combi dispenser (Thermo Scientific). The assay plates were incubated at 37C for 5hr before transferring 23nL of test compounds dissolved in DMSO and positive control via Pintool station (Wako). The assay plates were incubated at 37C for 24hr. After 24hr compound treatment, 1uL of 3uM (final concentration) P450 substrate (P450-Glo CYP3A4 screening system with Luciferin-IPA, Promega) was added by a Flying Reagent Dispenser (FRD, Aurora Discovery). The assay plates were incubated for 3hr at 37C. Then 5ul One-Glo assay reagent (Promega) was added to each plate by an FRD and following 30 min incubation at room temperature, luciferase activity was quantified on a ViewLux plate reader (Perkin Elmer).
Background: In qHTS, concentration-response curves come from the screen itself.
As to `NC(=O)[C@@H]1C[C@]2(NC(=O)NC2=O)c2cc(F)ccc2O1`, the Potency result is “inactive”.
Then `CCCCCCCCCC(=O)NO`, with “inactive”; and `Cc1ncc(C[n+]2csc(CCOP(=O)(O)O)c2C)c(N)n1`, with “inactive”; and `CN(C)CCC(O)(c1ccccc1)c1ccccc1Cl` (stereo not given), with 12.6 µM (active).
Then `NC(N)=NCc1cccc(I)c1`, with “inactive”; and `COC1=C(OC)C(=O)C(C/C=C(\C)CC/C=C(\C)CC/C=C(\C)CC/C=C(\C)CC/C=C(\C)CC/C=C(\C)CC/C=C(\C)CC/C=C(\C)CC/C=C(\C)CCC=C(C)C)=C(C)C1=O`, with “inactive”.
Then `CO/N=C(\C(=O)N[C@@H]1C(=O)N2C(C(=O)[O-])=C(C[n+]3cccc4c3CCC4)CS[C@H]12)c1csc(N)n1`, with “inactive”.
Take `C(=C\c1ccncc1)/c1ccccc1`: the Potency entry is “inactive”.
For `CCC(NC(C)C)C(O)c1ccc(O)c(O)c1` (stereo not given), the Potency entry is “inactive”.
With `CC(C)(C)C(=O)OCC(=O)[C@H]1CC[C@H]2[C@@H]3CCC4=CC(=O)CC[C@]4(C)[C@H]3CC[C@]12C`, the Potency entry is “inactive”.
For the compound `O=P(O)(O)OP(=O)(O)OP(=O)(O)O`, the Potency entry is “inactive”.
For `CC(C)C[C@@H](NC(=O)[C@@H](O)[C@H](N)Cc1ccccc1)C(=O)O` the value was “inactive”.
As to `CNC(=O)C[C@@H](N)C(=O)N[C@@H](C(=O)N[C@@H]1C(=O)N2[C@@H]1SC(C)(C)[C@@H]2C(=O)O)c1ccc(O)cc1`, the Potency entry was “inactive”.
For `C[C@H](NCCc1ccc(O)cc1)[C@H](O)c1ccc(O)cc1` the value was “inactive”; for `N[C@H](CO)C(=O)O`, “inactive”.
For `CCOc1cc(CC(=O)N[C@@H](CC(C)C)c2ccccc2N2CCCCC2)ccc1C(=O)O` the value was “inactive”.
Then `O=C1CC[C@@H](C(=O)N[C@H]2C[C@@H]2c2ccccc2)N1`, with “inactive”; and `O=C(CCN1CCC(c2ccccc2)C1)c1ccc2c(c1)OCCO2` (stereo not given), with “inactive”.
As to `CC1(C)CCC(NC(=O)[C@@H](N)CCC(=O)O)CC1`, the Potency entry was “inactive”.
As for `c1ccc2c(c1)OCC(CN1CCCCC1)O2` (stereo not given), the Potency result was “inactive”.
Then `CN(Cc1ccccc1)Cc1ccccc1`, with “inactive”; and `O=C(O)[C@@H]1C[C@H](CP(=O)(O)O)CCN1`, with “inactive”; and `CC(=O)OCC(=O)[C@@]1(O)CC[C@H]2[C@@H]3CCC4=CC(=O)CC[C@]4(C)C3=CC[C@@]21C`, with “inactive”.
Regarding `O=C(O)COc1ccc(C(=O)c2cccs2)c(Cl)c1Cl`, the Potency result was “inactive”.
`CCN(CC)CCOC[C@H]1O[C@@H](O)[C@H](OCCN(CC)CC)[C@@H](O)[C@@H]1O`: the Potency result was “inactive”.
Turning to `CC1(C)S[C@@H]2[C@H](NC(=O)[C@H](N)c3ccc(O)cc3)C(=O)N2[C@H]1C(=O)O`, the Potency entry is “inactive”.
On to `CNCCC=C1c2ccccc2CCc2ccccc21`, for which the Potency was 7.08 µM (active).
Then `C=C1[C@@H]2CC[C@@H](C2)C1(C)C`, with “inactive”; and `Cc1ccc(C(C)(C)c2ccc(C)cc2)cc1`, with “inactive”; and `CSCCC(N)C(=O)O` (stereo not given), with “inactive”.
Then `C[C@@H]1C[C@H]2[C@@H]3C[C@H](F)C4=CC(=O)C=C[C@]4(C)[C@@]3(Cl)[C@@H](O)C[C@]2(C)[C@H]1C(=O)COC(=O)C(C)(C)C`, with “inactive”; and `N=C(N)c1ccc(/C=C/c2ccc(C(=N)N)cc2O)cc1`, with “inactive”.
As for `Oc1ccc(Cl)c2c1CCC2`, the Potency result was “inactive”.
For the compound `O=C[C@H](O)[C@@H](O)[C@@H](O)[C@H](O)CO`, the Potency entry was “inactive”.
Then `CC(=O)Nc1ccc(OC(C)=O)cc1`, with “inactive”.
For `C/C(=C\C(=O)OCCCCCCCCC(=O)O)C[C@@H]1OC[C@H](C[C@@H]2O[C@H]2[C@@H](C)[C@H](C)O)[C@@H](O)[C@H]1O` the value was “inactive”.
For `Nc1cc(Cl)c(NC2=NCCN2)c(Cl)c1` the value was “inactive”; for `C[C@@H]1O[C@@H]1P(=O)(O)O`, “inactive”; for `C/C=C/C1=C(C(=O)O)N2C(=O)[C@@H](NC(=O)[C@H](N)c3ccc(O)cc3)[C@H]2SC1`, “inactive”.
With `C[N+](C)(C)CCOP(=O)(O)OP(=O)([O-])OC[C@H]1O[C@@H](n2ccc(N)nc2=O)[C@H](O)[C@@H]1O`, the Potency result was “inactive”.
